# Data taken from PubChem BioAssay (EPA / NIEHS).
# Where “and” joins values, the source holds several entries; their conditions need not be identical. Equal entries are not always repeated. Where a structure was tested more than once in an assay, its records may differ in their call. Calls of active or inactive are those of the source. How the source made its calls: active means hit-call score of the fitted dose curve at least 0.9, where 1 is the maximum; inactive means score below 0.9.
# Tests used:
# [1] = read-out: Vascular cell adhesion molecule 1 (VCAM1), VCAM1 (gene 7412); test: BSK_hDFCGF_VCAM1: BioMAP Diversity Plus: hDFCGF Assay for Vascular cell adhesion molecule 1 (VCAM1) Biomarker Activity (AID 2283065); settings: primary human foreskin fibroblasts; actives raise or lower the signal;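 on AC50: VCAM-1 protein level quantified by ELISA after 24 h chemical exposure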
# Procedure, shortened: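 Measured after 24 h chemical treatment of primary human skin fibroblasts, VCAM-1 was detected by ELISA and concentration-response analysed in both directions versus DMSO vehicle.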
# [2] = read-out: Plasminogen activator inhibitor-1 (PAI1), SERPINE1 (gene 5054); test: BSK_hDFCGF_PAI1: BioMAP Diversity Plus: hDFCGF Assay for Plasminogen activator inhibitor-1 (PAI1) Biomarker Activity (AID 2283066); settings: primary human foreskin fibroblasts; actives raise or lower the signal
# Procedure, shortened: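 ELISA readout of PAI-1 from primary human skin fibroblast cultures, 24 h after compound addition. Gain or loss of signal was fitted bidirectionally against DMSO baseline.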
# [3] = read-out: Intercellular Adhesion Molecule 1 (ICAM1), ICAM1 (gene 3383); test: BSK_KF3CT_ICAM1: BioMAP Diversity Plus: KF3CT Assay for Intercellular Adhesion Molecule 1 (ICAM1) Biomarker Activity (AID 2283067); settings: primary human keratinocytes with fibroblasts; actives raise or lower the signal
# Procedure, shortened: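 Bidirectional curve fitting against a DMSO baseline was applied to ICAM-1 ELISA signal from primary human skin co-cultures harvested 24 h after treatment, with SRB staining of parallel wells for overt cytotoxicity.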
# [4] = read-out: Interferon-gamma inducible Protein 10 (IP10), CXCL10 (gene 3627); test: BSK_KF3CT_IP10: BioMAP Diversity Plus: KF3CT Assay for Interferon-gamma inducible Protein 10 (IP10) Biomarker Activity (AID 2283068); settings: primary human keratinocytes with fibroblasts; actives raise or lower the signal
# Procedure, shortened: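 Signal is secreted/surface IP-10 by ELISA in a human primary skin co-culture of keratinocytes and foreskin fibroblasts, taken 24 h post-dosing; DMSO served as negative control.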
# [5] = BSK_KF3CT_SRB: Viability Assessment in the BioMAP Diversity Plus: KF3CT Assay (AID 2283069); settings: primary human keratinocytes with fibroblasts;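 further: total protein by sulforhodamine B staining as a cytotoxicity measure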
# Procedure, shortened: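 Cytotoxicity was gauged by SRB staining (0.1% SRB, 10% TCA fixation, 560 nm) of parallel cultures at 24 h. The cells were primary human skin keratinocytes co-cultured with fibroblasts, and activity was fitted in both directions against DMSO.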
# [6] = read-out: Interleukin-1 alpha (IL1a), IL1A (gene 3552); test: BSK_KF3CT_IL1a: BioMAP Diversity Plus: KF3CT Assay for Interleukin-1 alpha (IL1a) Biomarker Activity (AID 2283070); settings: primary human keratinocytes with fibroblasts; actives raise or lower the signal
# Procedure, shortened: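 IL-1a was detected by ELISA 24 h after chemical treatment of a co-culture of human skin keratinocytes and foreskin fibroblasts. Gain or loss of signal was fitted against the DMSO baseline.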
# [7] = read-out: TIMP metallopeptidase inhibitor 2 (TIMP2), TIMP2 (gene 7077); test: BSK_KF3CT_TIMP2: BioMAP Diversity Plus: KF3CT Assay for TIMP metallopeptidase inhibitor 2 (TIMP2) Biomarker Activity (AID 2283071); settings: primary human keratinocytes with fibroblasts; actives raise or lower the signal
# Procedure, shortened: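 ELISA readout of TIMP-2 in keratinocyte plus foreskin fibroblast co-cultures (human skin primary cells), 24 h post-dose. Gain or loss of signal fitted relative to DMSO.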
# [8] = read-out: Transforming growth factor beta 1 (TGFb1), TGFB1 (gene 7040); test: BSK_KF3CT_TGFb1: BioMAP Diversity Plus: KF3CT Assay for Transforming growth factor beta 1 (TGFb1) Biomarker Activity (AID 2283072); settings: primary human keratinocytes with fibroblasts; actives raise or lower the signal
# Procedure, shortened: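 Read-out: ELISA for TGF-b1 in keratinocyte/foreskin fibroblast human skin co-culture, 24 h after dosing; bidirectional curve fit vs DMSO baseline; gain or loss of signal scored.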
# [9] = read-out: C-C motif chemokine 2 (Homo sapiens) (UniProt P13500); test: BSK_KF3CT_MCP1: BioMAP Diversity Plus: KF3CT Assay for Monocyte Chemoattractant Protein 1 (MCP1/CCL2) Biomarker Activity (AID 2283073); settings: primary human keratinocytes with fibroblasts; actives raise or lower the signal
# Procedure, shortened: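 Biomarker MCP-1 is measured by ELISA in primary human keratinocytes co-cultured with foreskin fibroblasts, 24 h after chemical treatment; DMSO serves as the negative control and activity baseline.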
# [10] = read-out: Matrix Metallopeptidase 9 (MMP9), MMP9 (gene 4318); test: BSK_KF3CT_MMP9: BioMAP Diversity Plus: KF3CT Assay for Matrix Metallopeptidase 9 (MMP9) Biomarker Activity (AID 2283074); settings: primary human keratinocytes with fibroblasts; actives raise or lower the signal;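 on AC50: MMP9 protein level quantified by ELISA in the co-culture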
# Procedure, shortened: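 MMP-9 quantified by ELISA after 24 h chemical treatment of primary human skin keratinocyte/fibroblast co-cultures; gain or loss fitted against DMSO, with parallel SRB staining (0.1% SRB, 560 nm) for overt cytotoxicity.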
# [11] = read-out: urokinase plasminogen activator (uPA), PLAU (gene 5328); test: BSK_KF3CT_uPA: BioMAP Diversity Plus: KF3CT Assay for urokinase plasminogen activator (uPA) Biomarker Activity (AID 2283075); settings: primary human keratinocytes with fibroblasts; actives raise or lower the signal
# Procedure, shortened: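 ELISA read-out of uPA 24 h after dosing human skin keratinocytes co-cultured with foreskin fibroblasts. Signal change fitted both ways relative to DMSO; sulforhodamine B on parallel cultures marks overt cytotoxicity.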
# CD40, CD40 (gene 958) = test: BSK_LPS_CD40: BioMAP Diversity Plus: LPS Assay for CD40 Biomarker Activity (AID 2283076); settings: primary human HUVEC with PBMC; actives raise or lower the signal
# Procedure, shortened: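 Using a multiplexed primary human co-culture (umbilical vein endothelium plus PBMC), CD40 was read by ELISA 24 h after dosing, with cytotoxicity tracked by sulforhodamine B staining of parallel cultures and activity fitted bidirectionally versus DMSO.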
# [12] = BSK_LPS_SRB: Viability Assessment in the BioMAP Diversity Plus: LPS Assay (AID 2283079); settings: primary human HUVEC with PBMC;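 further: total protein by sulforhodamine B absorbance as a cytotoxicity measure; measured one day after compound addition; fitted in both directions against DMSO so loss or gain of signal counts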
# Procedure, shortened: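 Cytotoxicity endpoint in human endothelial–PBMC co-culture: 24 h exposure, then SRB (0.1%) staining, 560 nm read.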
# [13] = read-out: Interleukin-1 alpha (IL1a), IL1A (gene 3552); test: BSK_LPS_IL1a: BioMAP Diversity Plus: LPS Assay for Interleukin-1 alpha (IL1a) Biomarker Activity (AID 2283080); settings: primary human HUVEC with PBMC; actives raise or lower the signal
# Procedure, shortened: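 Primary human HUVEC and PBMC co-culture stimulated with LPS is dosed and harvested at 24 h. Both increases and decreases in ELISA-measured IL-1a are scored relative to DMSO.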
# [14] = read-out: Monocyte Chemoattractant Protein-1 (MCP1), CCL2 (gene 6347); test: BSK_LPS_MCP1: BioMAP Diversity Plus: LPS Assay for Monocyte Chemoattractant Protein-1 (MCP1) Biomarker Activity (AID 2283081); settings: primary human HUVEC with PBMC; actives raise or lower the signal;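 on AC50: secreted MCP-1 protein quantified by ELISA in culture supernatant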
# Procedure, shortened: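 Values derive from bidirectional fitting against DMSO of ELISA-measured MCP-1 in a human primary endothelial and mononuclear cell co-culture, 24 h after chemical addition under LPS activation.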
# [15] = BSK_LPS_PGE2: BioMAP Diversity Plus: LPS Assay for Prostaglandin E2 (PGE2) Biomarker Activity (AID 2283082); settings: primary human HUVEC with PBMC; actives raise or lower the signal
# Procedure, shortened: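 ELISA read-out of PGE2 from human umbilical vein endothelial cells co-cultured with peripheral blood mononuclear cells under LPS, 24 h post-dose. Gain or loss of signal scored relative to DMSO baseline.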
# [16] = read-out: Macrophage colony-stimulating factor (MCSF), CSF1 (gene 1435); test: BSK_LPS_MCSF: BioMAP Diversity Plus: LPS Assay for Macrophage colony-stimulating factor (MCSF) Biomarker Activity (AID 2283083); settings: primary human HUVEC with PBMC; actives raise or lower the signal
# Procedure, shortened: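 Bidirectional fit versus DMSO of ELISA-measured M-CSF in co-cultured human umbilical vein endothelial cells and PBMC, sampled 24 h after dosing.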
# [17] = read-out: Tissue Factor, F3 (gene 2152); test: BSK_LPS_TissueFactor: BioMAP Diversity Plus: LPS Assay for Tissue Factor Biomarker Activity (AID 2283084); settings: primary human HUVEC with PBMC; actives raise or lower the signal
# Procedure, shortened: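 Read-out: CD142 ELISA, 24 h. System: LPS-driven human endothelial/PBMC co-culture. Analysis: up- or down-signal fitted against DMSO.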
# [18] = read-out: E-selectin (Homo sapiens) (UniProt P16581); test: BSK_LPS_Eselectin: BioMAP Diversity Plus: LPS Assay for Eselectin Biomarker Activity (AID 2283077); settings: primary human HUVEC with PBMC; actives raise or lower the signal
# Procedure, shortened: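 Dose chemical onto LPS-driven HUVEC/PBMC co-culture; after 24 h, run ELISA for E-selectin; fit up- and down-going responses relative to DMSO control.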
# [19] = read-out: Interleukin-8 (IL8), CXCL8 (gene 3576); test: BSK_LPS_IL8: BioMAP Diversity Plus: LPS Assay for Interleukin-8 (IL8) Biomarker Activity (AID 2283078); settings: primary human HUVEC with PBMC; actives raise or lower the signal
# Procedure, shortened: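 In this LPS system, chemical-treated human umbilical vein endothelium/PBMC co-cultures were harvested at 24 h for IL-8 ELISA.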
# E-selectin (Homo sapiens), sequence (P16581 whole entry, looked up): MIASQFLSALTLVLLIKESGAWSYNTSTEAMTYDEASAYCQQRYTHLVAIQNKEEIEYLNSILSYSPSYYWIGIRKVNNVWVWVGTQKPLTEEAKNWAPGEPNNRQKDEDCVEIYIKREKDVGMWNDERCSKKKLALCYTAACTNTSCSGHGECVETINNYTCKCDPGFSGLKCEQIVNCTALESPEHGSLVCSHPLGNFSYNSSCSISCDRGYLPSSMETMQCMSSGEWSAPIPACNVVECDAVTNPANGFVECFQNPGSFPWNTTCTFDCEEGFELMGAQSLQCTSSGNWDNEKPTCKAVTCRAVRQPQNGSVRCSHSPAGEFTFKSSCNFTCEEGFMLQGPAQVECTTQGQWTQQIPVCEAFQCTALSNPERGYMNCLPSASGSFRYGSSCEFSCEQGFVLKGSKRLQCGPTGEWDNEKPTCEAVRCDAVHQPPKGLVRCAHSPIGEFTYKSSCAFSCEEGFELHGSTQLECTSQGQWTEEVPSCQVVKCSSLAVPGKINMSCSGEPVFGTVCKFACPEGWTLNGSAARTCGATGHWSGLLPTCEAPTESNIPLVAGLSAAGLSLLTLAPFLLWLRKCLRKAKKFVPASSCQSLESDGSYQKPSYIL
compound,measurement,setting,value
Oc1c(I)cc(I)cc1I,outcome,[1],inactive
same,AC50,[2],11.5 µM (active)
same,AC50,[3],20 µM (active)
same,AC50,[4],23 µM (active)
same,outcome,[5],inactive
same,AC50,[6],27.7 µM (active)
same,AC50,[7],17 µM (active)
same,AC50,[8],7.06 µM (active)
same,outcome,[9],inactive
same,AC50,[10],5.35 µM (active)
same,AC50,[11],31.2 µM (active)
same,AC50,"CD40, CD40 (gene 958)",14.2 µM (active)
same,AC50,[12],20 µM (active)
same,outcome,[13],inactive
same,outcome,[14],inactive
same,outcome,[15],inactive
same,AC50,[16],31.1 µM (active)
same,outcome,[17],inactive
Cn1sc(Cl)cc1=O,AC50,[1],23.4 µM (active)
same,AC50,[2],35.2 µM (active)
same,AC50,[3],20 µM (active)
same,outcome,[4],inactive
same,outcome,[5],inactive
same,outcome,[6],inactive
same,outcome,[7],inactive
same,outcome,[8],inactive
same,outcome,[9],inactive
same,outcome,[11],inactive
same,AC50,"CD40, CD40 (gene 958)",26 µM (active)
same,AC50,[18],35.4 µM (active)
same,outcome,[19],inactive
same,outcome,[12],inactive
same,AC50,[13],29.3 µM (active)
same,AC50,[14],35.2 µM (active)
same,AC50,[16],29.5 µM (active)
same,outcome,[17],inactive
O=S(=O)(c1ccc(Cl)cc1)c1ccc(Cl)cc1,AC50,[1],5.32 µM (active)
same,outcome,[2],inactive
same,outcome,[3],inactive
same,outcome,[4],inactive
same,outcome,[5],inactive
same,outcome,[6],inactive
same,outcome,[7],inactive
same,outcome,[8],inactive
same,outcome,[9],inactive
same,outcome,[10],inactive
same,outcome,[11],inactive
same,outcome,"CD40, CD40 (gene 958)",inactive
same,outcome,[12],inactive
same,outcome,[13],inactive
same,outcome,[14],inactive
same,outcome,[15],inactive
same,outcome,[16],inactive
same,outcome,[17],inactive
O=C(O)C(F)(F)C(F)(F)C(F)(F)C(F)(F)C(F)(F)C(F)(F)F,outcome,[1],inactive
same,outcome,[2],inactive
same,outcome,[3],inactive
same,outcome,[4],inactive
same,outcome,[5],inactive
same,outcome,[6],inactive
same,outcome,[7],inactive
same,outcome,[8],inactive
same,outcome,[9],inactive
same,outcome,[11],inactive
same,outcome,"CD40, CD40 (gene 958)",inactive
same,outcome,[18],inactive
same,AC50,[19],14.6 µM (active) and 30 µM (active)
same,outcome,[19],inactive
same,outcome,[12],inactive
same,outcome,[13],inactive
same,outcome,[14],inactive
same,outcome,[15],inactive
same,outcome,[16],inactive
same,outcome,[17],inactive
O=C(O)C(F)(F)C(F)(F)C(F)(F)C(F)(F)C(F)(F)C(F)(F)C(F)(F)C(F)(F)C(F)(F)C(F)(F)F,AC50,[1],11.7 µM (active) and 3.07 µM (active) and 4.25 µM (active)
same,AC50,[2],10.7 µM (active) and 5.61 µM (active) and 5.09 µM (active)
same,AC50,[3],12.9 µM (active) and 5 µM (active) and 4.73 µM (active)
same,AC50,[4],6.91 µM (active) and 5.45 µM (active) and 5.25 µM (active)
same,AC50,[5],9.99 µM (active) and 5.01 µM (active) and 5.38 µM (active)
same,AC50,[6],10.8 µM (active) and 3.41 µM (active) and 5.06 µM (active)
same,AC50,[7],9.27 µM (active) and 6.15 µM (active) and 6.13 µM (active)
same,AC50,[8],5.59 µM (active)
same,AC50,[9],7.51 µM (active) and 4.5 µM (active) and 4.55 µM (active)
same,AC50,[10],6.03 µM (active) and 3.85 µM (active) and 4.19 µM (active)
same,AC50,[11],9.7 µM (active) and 5.47 µM (active) and 5.16 µM (active)
same,AC50,"CD40, CD40 (gene 958)",29.5 µM (active)
same,outcome,"CD40, CD40 (gene 958)",inactive
same,AC50,[12],34.8 µM (active)
same,outcome,[12],inactive
same,AC50,[13],29.6 µM (active)
same,outcome,[13],inactive
same,AC50,[14],30.2 µM (active)
same,outcome,[14],inactive
same,AC50,[16],31.4 µM (active)
same,outcome,[16],inactive
same,AC50,[17],30.2 µM (active)
same,outcome,[17],inactive
CCC(=O)C(CC(C)N(C)C)(c1ccccc1)c1ccccc1 (stereo not given),outcome,[1],inactive
same,outcome,[2],inactive
same,outcome,[3],inactive
same,outcome,[4],inactive
same,outcome,[5],inactive
same,outcome,[6],inactive
same,outcome,[7],inactive
same,outcome,[8],inactive
same,outcome,[9],inactive
same,outcome,[10],inactive
same,outcome,[11],inactive
same,outcome,"CD40, CD40 (gene 958)",inactive
same,outcome,[18],inactive
same,outcome,[12],inactive
same,outcome,[13],inactive
same,outcome,[14],inactive
same,outcome,[16],inactive
same,outcome,[17],inactive
